According to ChEMBL document CHEMBL1961873, “Compounds: GSK PKIS; Assays: Nanosyn kinase panel” (2012):

How the values were obtained:
[1] = molecular target: T1, Serine/threonine-protein kinase TBK1 (Homo sapiens) (UniProt Q9UHD2); settings: at 1 µM;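 also: values are mean inhibition of TBK1, screened as part of the GSK published kinase inhibitor set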
T1 sequence (whole entry): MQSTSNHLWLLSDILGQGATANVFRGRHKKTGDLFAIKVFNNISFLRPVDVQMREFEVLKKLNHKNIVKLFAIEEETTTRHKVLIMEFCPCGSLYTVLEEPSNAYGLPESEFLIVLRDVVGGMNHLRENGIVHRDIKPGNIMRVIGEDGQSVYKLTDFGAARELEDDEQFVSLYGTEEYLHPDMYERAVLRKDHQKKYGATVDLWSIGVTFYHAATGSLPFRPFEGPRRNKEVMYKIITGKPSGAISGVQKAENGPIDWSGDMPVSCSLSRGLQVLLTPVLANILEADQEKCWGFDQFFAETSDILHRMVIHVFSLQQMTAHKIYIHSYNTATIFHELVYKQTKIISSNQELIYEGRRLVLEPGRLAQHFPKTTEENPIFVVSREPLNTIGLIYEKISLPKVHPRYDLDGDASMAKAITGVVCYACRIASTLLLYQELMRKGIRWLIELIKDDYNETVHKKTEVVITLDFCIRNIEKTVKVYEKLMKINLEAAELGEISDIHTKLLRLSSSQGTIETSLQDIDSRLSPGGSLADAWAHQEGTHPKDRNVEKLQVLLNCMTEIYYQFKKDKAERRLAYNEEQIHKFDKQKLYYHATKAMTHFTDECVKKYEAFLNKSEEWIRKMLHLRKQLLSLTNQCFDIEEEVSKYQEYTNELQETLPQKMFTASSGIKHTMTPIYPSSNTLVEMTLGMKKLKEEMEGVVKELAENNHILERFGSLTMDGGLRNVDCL

[2] = molecular target: T2, Testis-specific serine/threonine-protein kinase 1 (Homo sapiens) (UniProt Q9BXA7); settings: at 0.1 µM
T2 sequence (whole entry): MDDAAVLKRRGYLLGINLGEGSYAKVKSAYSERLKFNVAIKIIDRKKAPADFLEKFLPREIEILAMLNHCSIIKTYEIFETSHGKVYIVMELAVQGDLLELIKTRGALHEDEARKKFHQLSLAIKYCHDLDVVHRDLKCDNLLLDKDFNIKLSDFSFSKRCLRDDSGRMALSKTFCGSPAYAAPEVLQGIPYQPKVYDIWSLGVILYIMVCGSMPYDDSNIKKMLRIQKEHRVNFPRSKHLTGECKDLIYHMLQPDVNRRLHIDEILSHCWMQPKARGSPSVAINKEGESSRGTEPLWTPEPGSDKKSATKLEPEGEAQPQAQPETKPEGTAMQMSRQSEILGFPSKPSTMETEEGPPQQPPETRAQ

[3] = molecular target: T2, Testis-specific serine/threonine-protein kinase 1 (Homo sapiens); settings: at 1 µM
[4] = molecular target: T3, Testis-specific serine/threonine-protein kinase 2 (Homo sapiens) (UniProt Q96PF2); settings: at 0.1 µM
T3 sequence (whole entry): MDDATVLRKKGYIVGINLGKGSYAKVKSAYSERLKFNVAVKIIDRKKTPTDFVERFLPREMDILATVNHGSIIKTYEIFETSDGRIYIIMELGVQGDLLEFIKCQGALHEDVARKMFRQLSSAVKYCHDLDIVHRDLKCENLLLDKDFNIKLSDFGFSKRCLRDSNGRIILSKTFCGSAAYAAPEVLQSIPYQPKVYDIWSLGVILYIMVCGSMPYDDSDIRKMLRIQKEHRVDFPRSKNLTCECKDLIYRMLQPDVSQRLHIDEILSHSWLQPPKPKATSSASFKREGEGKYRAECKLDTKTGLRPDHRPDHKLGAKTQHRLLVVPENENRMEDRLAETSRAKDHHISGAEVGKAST

[5] = molecular target: T3, Testis-specific serine/threonine-protein kinase 2 (Homo sapiens); settings: at 1 µM
[6] = molecular target: Casein kinase I isoform alpha (Homo sapiens) (UniProt P48729); settings: at 0.1 µM
[7] = molecular target: Casein kinase I isoform alpha (Homo sapiens) (UniProt P48729); settings: at 1 µM
[8] = molecular target: Casein kinase I isoform gamma-1 (Homo sapiens) (UniProt Q9HCP0); settings: at 0.1 µM
[9] = molecular target: Casein kinase I isoform gamma-1 (Homo sapiens) (UniProt Q9HCP0); settings: at 1 µM
[10] = molecular target: Casein kinase I isoform gamma-2 (Homo sapiens) (UniProt P78368); settings: at 0.1 µM;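 also: values are mean inhibition figures reported as part of the GSK PKIS dataset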
Chain of Casein kinase I isoform gamma-2 (Homo sapiens) (P78368 whole entry, looked up, canonical isoform): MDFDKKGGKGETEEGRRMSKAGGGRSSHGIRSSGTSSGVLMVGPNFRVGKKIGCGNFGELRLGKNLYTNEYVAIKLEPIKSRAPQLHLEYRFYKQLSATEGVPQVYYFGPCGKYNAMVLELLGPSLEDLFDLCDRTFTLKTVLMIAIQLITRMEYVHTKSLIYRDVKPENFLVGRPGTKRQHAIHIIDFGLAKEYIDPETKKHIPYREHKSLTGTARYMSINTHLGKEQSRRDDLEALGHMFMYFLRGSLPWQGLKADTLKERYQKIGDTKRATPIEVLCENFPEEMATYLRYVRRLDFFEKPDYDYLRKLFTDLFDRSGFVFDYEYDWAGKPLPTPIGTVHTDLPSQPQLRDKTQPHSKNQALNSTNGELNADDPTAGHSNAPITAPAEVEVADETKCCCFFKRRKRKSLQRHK

Chain of Casein kinase I isoform gamma-1 (Homo sapiens) (Q9HCP0 whole entry, looked up, canonical isoform): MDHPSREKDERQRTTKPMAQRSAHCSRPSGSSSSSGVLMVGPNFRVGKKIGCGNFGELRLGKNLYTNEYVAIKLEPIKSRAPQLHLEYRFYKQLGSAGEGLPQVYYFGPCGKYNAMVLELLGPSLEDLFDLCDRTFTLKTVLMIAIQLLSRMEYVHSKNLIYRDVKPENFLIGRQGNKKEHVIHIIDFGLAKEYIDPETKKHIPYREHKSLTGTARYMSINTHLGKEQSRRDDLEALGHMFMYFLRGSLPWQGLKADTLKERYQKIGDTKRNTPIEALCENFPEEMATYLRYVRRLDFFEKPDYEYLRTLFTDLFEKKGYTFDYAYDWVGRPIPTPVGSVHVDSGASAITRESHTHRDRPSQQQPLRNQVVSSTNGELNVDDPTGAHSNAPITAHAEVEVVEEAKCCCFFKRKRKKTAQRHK
Chain of Casein kinase I isoform alpha (Homo sapiens) (P48729 2-337 limits assumed): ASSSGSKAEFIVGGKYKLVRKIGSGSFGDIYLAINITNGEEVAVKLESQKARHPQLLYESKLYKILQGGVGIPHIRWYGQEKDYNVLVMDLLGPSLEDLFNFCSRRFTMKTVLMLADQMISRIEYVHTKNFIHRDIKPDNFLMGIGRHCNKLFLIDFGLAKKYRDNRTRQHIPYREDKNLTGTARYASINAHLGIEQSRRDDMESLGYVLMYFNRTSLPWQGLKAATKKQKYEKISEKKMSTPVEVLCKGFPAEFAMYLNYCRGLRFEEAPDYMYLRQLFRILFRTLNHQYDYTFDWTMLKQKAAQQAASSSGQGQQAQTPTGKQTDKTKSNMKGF

Row | SMILES | inhibition [1] [%] | inhibition [2] [%] | inhibition [3] [%] | inhibition [4] [%] | inhibition [5] [%] | inhibition [6] [%] | inhibition [7] [%] | inhibition [8] [%] | inhibition [9] [%] | inhibition [10] [%]
1 | O=C(Nc1n[nH]c2cc(-c3ccccc3)ccc12)C1CC1 | 8.06 | 2.16 | 2.02 | 1.41 | 0.6 | 3.51 | 5.68 | 5.13 | 5.75 | 4.46
2 | O=C(Nc1n[nH]c2nc(-c3ccc(O)cc3)c(Br)cc12)C1CC1 | 22.6 | 5.99 | 5.96 | 3.73 | 4.53 | 4.72 | 5.83 | 4.64 | 5.67 | 4.14
3 | Fc1ccc(-c2c(-c3ccncc3)nc3n2CCS3)cc1 | 2.15 | 2.46 | 2.91 | 1.87 | 2.38 | 2.51 | 4.21 | -1.2 | -0.38 | -1.41
4 | C#Cc1cccc(Nc2ncnc3ccc(OCCCCNCCS(C)(=O)=O)cc23)c1 | 8.32 | 6.03 | 6.34 | 2.32 | 2.71 | 2.51 | 7.93 | 0.79 | 1.77 | 0.57
5 | COc1cc2ncn(-c3cc(OCc4cccs4)c(C(N)=O)s3)c2cc1OC | 16.7 | 4.25 | 8.81 | 2.91 | 7.11 | 2 | 3.36 | -0.26 | -1.01 | -1.54
6 | COc1cccc(-n2cnc3c(N/N=C/c4ccncc4)ncnc32)c1 | 2.56 | 0.41 | 5.32 | 0.37 | 4.98 | 0.17 | 0.8 | -3.8 | -4.26 | -3.36
7 | COc1ccc(-c2ccc3c(NC(=O)C4CC4)n[nH]c3n2)cc1 | 0.62 | 2.89 | 4.85 | 0.65 | 4.63 | 6.34 | 0.42 | 1.84 | 2.17 | 1.99
8 | C[C@@H](Oc1cc(-n2cnc3ccc(OC4CCN(C)CC4)cc32)sc1C(N)=O)c1ccccc1Cl | 4.33 | 4.11 | 10.3 | 2.61 | 1.72 | 4.09 | 6.16 | 0.61 | -0.21 | 0.26
9 | Nc1nccc(-c2c(-c3ccc(F)cc3)ncn2C2CCC(O)CC2)n1 (stereo not given) | 1.41 | -2.82 | -1.96 | -1.46 | -0.41 | 62.4 | 90.1 | -1.19 | 5.79 | -1.13
10 | c1ccc(Oc2ccc(Nc3ncc(-c4ccccc4)o3)cc2)cc1 | 2.41 | 1.11 | 1.56 | 0.35 | 0.74 | 5.38 | 7.2 | 0.74 | 2.02 | 0.49
11 | CCc1ccc(Oc2nccc(-c3c(-c4ccc(F)cc4)ncn3C3CCNCC3)n2)cc1 | 4.95 | 3.27 | 5.22 | 1.61 | 2.6 | 6.84 | 36.5 | 3.65 | 14.8 | 3.26
12 | NS(=O)(=O)c1ccc(Nc2cc(-c3ccc(O)c(F)c3)n[nH]2)cc1 | 7.59 | -1.37 | -0.04 | -3.53 | -0.52 | -2.61 | 4.49 | -2 | 0.81 | -1.44
13 | Cc1ccc(C(=O)NC(C)C)cc1-c1ccc(C(=O)NCC2CC2)cc1 | -1.07 | -1.97 | -1.52 | -1.67 | -1.52 | -3.83 | -5.5 | -2.95 | -2.32 | -2.65
14 | CS(=O)(=O)CCNCc1cc(-c2cc3c(Nc4ccc(OCc5cccc(F)c5)c(Cl)c4)ncnc3s2)cs1 | 4.88 | 4.02 | 4.37 | 2.22 | 2.42 | 6.3 | 8.73 | 3.81 | 4.73 | 3.23
15 | COc1cc2ncn(-c3cc(OCCc4ccccc4)c(C(N)=O)s3)c2cc1OC | 22.3 | 1.85 | 2.26 | -0.18 | -0.8 | 2.37 | 3.77 | 3.01 | 5.65 | 2.92
16 | Cc1ccc(C(=O)NC2CCC2)cc1-c1ccc(C(=O)NCC2CC2)cc1 | 2.24 | 2.11 | 1.32 | 0.09 | -0.03 | 3.36 | 6.49 | 2.64 | 3.13 | 1.72
17 | CN(C)c1ccc2c(c1)/C(=C/Nc1ccc(S(N)(=O)=O)cc1)C(=O)N2 | 49.7 | 2.84 | 9.92 | 0.44 | 1.25 | 1.06 | 2.88 | 1.12 | 1.57 | 1.13

Row | SMILES | inhibition [1] [%] | inhibition [2] [%] | inhibition [3] [%] | inhibition [4] [%] | inhibition [5] [%] | inhibition [6] [%] | inhibition [7] [%] | inhibition [8] [%] | inhibition [9] [%] | inhibition [10] [%]
18 | COc1cc(C)c(N(C)C(=O)CN(C)C)cc1Nc1nc(Nc2cccc(F)c2C(N)=O)c2cc[nH]c2n1 | 3.23 | 3.79 | 16.4 | 1.25 | 4.87 | -0.71 | 6 | -0.75 | 11.3 | -2.38
19 | C/C(Nc1ccc(S(N)(=O)=O)cc1)=C1/C(=O)Nc2ccccc21 | 4.75 | 0.79 | 5.46 | -0.65 | 1.13 | 2.64 | 8.53 | -0.74 | 6.33 | 1.03
20 | c1ccc(-c2n[nH]cc2-c2ccnc(-c3ccc(OCCN4CCOCC4)cc3)c2)nc1 | 1.95 | -1.9 | -3.08 | -1.89 | -0.96 | 0.38 | 1.39 | -1.07 | -0.62 | -2.46
21 | CN(C)CCCNc1nccc(-c2c(-c3ccc(F)cc3)nn3cc(C(F)(F)F)ccc23)n1 | 4.86 | 1.45 | -1.19 | 0.61 | -2.11 | 1.35 | 14.8 | -2.45 | -1.14 | -3.5
22 | NC(=O)c1ccc(Oc2nccc(-c3c(-c4ccc(F)cc4)ncn3C3CCNCC3)n2)cc1 | 4.3 | 4.45 | 5.29 | 2.52 | 2.46 | 5.63 | 30.3 | 5.2 | 9.98 | 5.16
23 | Fc1ccc(-c2nc3n(c2-c2ccncc2)CCS3)cc1 | 2.87 | 3.08 | 2.73 | 1.01 | 0.48 | 10.8 | 42.4 | 0.76 | 5.36 | -1.13
24 | NC(=O)c1cc(-c2ccncc2)cc(-c2ccccc2)c1N | 9.27 | 3.7 | 5.71 | 2.4 | 1.64 | 4.55 | 7.76 | 4.75 | 5.37 | 3.86
25 | Fc1ccc(-c2ncn(C3CCNCC3)c2-c2ccnc(Oc3ccc(Oc4ccccc4)cc3)n2)cc1 | 2.57 | 4.18 | 4.2 | 0.94 | 2.4 | 10.7 | 49.6 | 6.35 | 20.6 | 5.54
26 | COc1ccc2ncn(-c3cc(O[C@H](C)c4ccccc4Cl)c(C(N)=O)s3)c2c1 | 3.86 | 2.29 | 2.54 | 0.96 | 1.28 | 2.14 | 2.16 | 0.39 | -0.54 | -0.05
27 | O=C1Nc2ccc(I)cc2C1=Cc1cc(Br)c(O)c(Br)c1 | 2.5 | 4.56 | 5.45 | 2.33 | 2.81 | 5.08 | 6.76 | 3.7 | 5.38 | 3.7
28 | O=C(NCC1CC1)c1ccc(-c2cccc(C(=O)NC3CC3)c2)cc1 | 0.69 | 2.17 | -0.94 | 0.33 | -1.83 | 2.21 | 3.38 | 2.43 | 3.84 | 1.59
29 | Cc1nnc(-c2ccc(C)c(-c3ccc(C(=O)NCc4ccc(Cl)cc4)cc3)c2)o1 | 3.88 | 4.06 | 4.33 | 1.65 | 3.27 | 2.79 | 4.63 | 0.71 | 2.06 | -1.05
30 | CCN(CC)Cc1ccc(Nc2nccc(-c3cnn4ncccc34)n2)cc1 | 12.3 | 5.5 | 26.5 | 0.81 | 2.16 | 15.2 | 54.3 | 2.36 | 6.01 | 1.79
31 | CCc1nccc2c1nc(-c1nonc1N)n2CC | 6.1 | 0.58 | 0.27 | -0.65 | -0.91 | 3.39 | 3.67 | 0.76 | 2.98 | 0.48
32 | CN(C)CCOc1ccc(-c2cc(-c3ccc4c(c3)CCC4=NO)c(-c3ccncc3)o2)cc1 | -0.95 | -0.74 | 0.17 | 0.18 | 1.16 | -1.99 | -1.5 | -1.03 | -0.13 | -0.84
33 | NS(=O)(=O)c1ccc(N/N=C2\C(=O)Nc3ccc(-c4cnco4)cc32)cc1 | 38.4 | 2.73 | 12.4 | 0.01 | 1.76 | 0.46 | 3.06 | -2.5 | -1.7 | -2.15
34 | COc1cc(N2CCN(C(C)C)CC2)ccc1Nc1nc(Nc2ccc(F)cc2C(=O)NC[C@@H](O)CO)c2cc[nH]c2n1 | 4.23 | 45.9 | 84.9 | 15.7 | 53.7 | 4.46 | 12.9 | 2.26 | 17.9 | 2.13
